Experimental findings from PubChem BioAssay (NCATS) are described below.

Inconclusive results are not listed. Where a call stands in place of a potency, no number is given. The source made the active and inactive calls. Calls come from the whole dose curve; as a rule, active = well fitted curve in the direction sought with a large enough effect; inconclusive = small, poorly fitted or top-dose-only effect, or another doubt; inactive = no such curve, though single readings can be large; an effect the other way counts as inactive or inconclusive.

A short description of experiment [1]: Primary qHTS for inhibitors of nuclear receptor binding SET domain protein 2 (NSD2) in an isogenic RCH-ACV NSD2 p.E1099K mutant (9B) (AID 1645876). Note: nearly all actives have a fitted effect of over 70% in size.
Experiment [2] can be described thus: Primary qHTS for inhibitors of nuclear receptor binding SET domain protein 2 (NSD2) in an RCH-ACV wild type WT cells (2C) (AID 1645877). Note: nearly all actives have a fitted effect of over 70% in size.
The target of experiment [3] is Rap guanine nucleotide exchange factor 3 (Homo sapiens) (UniProt O95398). In words: Confirmatory qHTS for antagonist of cAMP-regulated guanine nucleotide exchange factor 3 (EPAC1) (AID 1645880). Note: potency is the fitted concentration of half-maximal effect; nearly all actives have a fitted effect of over 55% in size. Particulars: EPAC1 Rap1B-BODIPY-GDP exchange, fluorescence. In a few lines: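 Nucleotide exchange uses 100 nM EPAC1, 250 nM RAP1B-BODIPY-GDP and 50 uM GDP, with compounds in a concentration-titration series. After 5 min at room temperature, fluorescence (480 nm ex/540 nm em) is read every 5 min for 30 min. Data are normalized to control ATA and DMSO.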
Chain of Rap guanine nucleotide exchange factor 3 (Homo sapiens) (O95398 whole entry, looked up): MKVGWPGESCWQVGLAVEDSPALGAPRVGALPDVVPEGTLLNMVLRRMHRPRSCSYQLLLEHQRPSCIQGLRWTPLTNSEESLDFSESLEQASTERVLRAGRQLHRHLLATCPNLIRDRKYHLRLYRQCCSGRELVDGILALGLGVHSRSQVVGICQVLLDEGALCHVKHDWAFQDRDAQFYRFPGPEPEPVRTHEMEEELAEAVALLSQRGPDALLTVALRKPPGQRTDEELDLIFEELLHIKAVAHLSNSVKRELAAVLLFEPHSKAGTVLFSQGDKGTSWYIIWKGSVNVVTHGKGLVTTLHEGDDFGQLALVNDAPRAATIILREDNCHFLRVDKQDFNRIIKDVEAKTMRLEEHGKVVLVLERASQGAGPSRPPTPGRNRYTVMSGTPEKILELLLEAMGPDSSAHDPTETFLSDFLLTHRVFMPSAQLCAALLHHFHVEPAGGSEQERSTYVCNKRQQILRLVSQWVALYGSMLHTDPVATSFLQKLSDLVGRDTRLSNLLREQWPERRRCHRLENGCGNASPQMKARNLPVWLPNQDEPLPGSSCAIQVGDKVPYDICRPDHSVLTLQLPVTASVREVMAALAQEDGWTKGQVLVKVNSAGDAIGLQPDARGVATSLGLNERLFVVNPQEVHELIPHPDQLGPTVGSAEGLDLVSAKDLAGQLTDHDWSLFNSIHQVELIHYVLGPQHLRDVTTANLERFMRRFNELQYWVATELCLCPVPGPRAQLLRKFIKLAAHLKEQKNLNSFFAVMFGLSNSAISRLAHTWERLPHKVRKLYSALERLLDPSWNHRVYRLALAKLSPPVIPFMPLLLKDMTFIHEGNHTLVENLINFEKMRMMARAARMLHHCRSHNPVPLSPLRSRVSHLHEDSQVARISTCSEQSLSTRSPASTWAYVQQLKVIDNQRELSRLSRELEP

Experiment [4] shares this target. Kind of experiment: Confirmatory qHTS for agonist of cAMP-regulated guanine nucleotide exchange factor 3 (EPAC1) (AID 1645881).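 Note: EPAC1 catalysed release of BODIPY-GDP from Rap1B seen as fluorescence loss; nearly all actives have a fitted effect of over 75% in size.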

As to `C=C1CC[C@H]2[C@@H](/C=C(\C)C(=O)[C@@]3(OC(C)=O)C[C@H](C)[C@H](OC(C)=O)[C@@H]3[C@H]1OC(C)=O)C2(C)C`, the Potency result in experiment [1] and in experiment [2] was “inactive” each time. With `COC(=O)[C@@H]1C2CC3c4[nH]c5ccccc5c4CCN3CC2CC[C@@H]1O` (some centres undefined), the Potency result in experiment [1] and in experiment [2] was “inactive” each time. With `CC1CCC23COC(=O)C2=CC(O)CC3C1(C)CCC1=CC(=O)OC1O` (centres undefined), the Potency entry in experiment [1] and in experiment [2] was “inactive” throughout. Turning to `C=C1CCC2C(C)(C)CC(=O)CC2(C)C1CCC(C)CCOC(C)=O` (centres undefined), the Potency entry in experiment [1] and in experiment [2] was “inactive” throughout. As for `Cc1c(CN(C)C(=O)/C=C/c2cnc3c(c2)CCC(=O)N3)oc2ccccc12`, the Potency result in experiment [1] and in experiment [2] was “inactive” each time. As for `CC(C)CC(=O)n1cc(C(N)=O)c(=O)cc1C(O)c1ccccc1` (centres undefined), the Potency result in experiment [1] and in experiment [2] was “inactive” each time. In the case of `C/C(=C/CCC(CO)C1CCC2(C)C3CCC4C(C)(C)C(OC5OC(CO)C(O)C(O)C5O)CC(O)C45CC35CCC12C)COC1OC(CO)C(O)C(O)C1O` (centres undefined), the Potency entry in experiment [1] and in experiment [2] was “inactive” throughout. Take `CC(C)C(C#N)O[C@@H]1O[C@H](CO[C@@H]2OC[C@](O)(CO)[C@H]2O)[C@@H](O)[C@H](O)[C@H]1O` (some centres undefined): the Potency entry in experiment [1] and in experiment [2] was “inactive” throughout. Turning to `CC(Cc1ccc(O)c(O)c1)C(C)Cc1ccc(O)c(O)c1` (centres undefined), in experiment [3], the Potency is 31.4 µM (active). Moreover, the outcome in experiment [4] was inactive. On to `CC(C)(C)NC(=O)[C@@H]1C[C@@H]2CCCC[C@@H]2CN1C[C@@H](O)[C@H](Cc1ccccc1)NC(=O)[C@H](CC(N)=O)NC(=O)c1ccc2ccccc2n1`, for which the result in experiment [4] was inactive.
